Data as given in PubChem BioAssay (NCI).
The panel holds about 79,000 compounds, 15% with a hit somewhere; the sample as a whole holds those more often. Activity calls are given as the source filed them. No stated cut-off is given here; in the data, active means growth inhibition above about 70%; inactive means the rest.

Legend:
[1] = NCI Yeast Anticancer Drug Screen. Data for the rad50 strain (AID 155);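 further: 0% = growth of vehicle-only cultures of the same strain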; conditions: S. cerevisiae rad50 strain growth inhibition, hits give high values
Outline: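 Relative growth inhibition (compound vs vehicle) was measured in yeast with a defined repair-gene alteration.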

[2] = NCI Yeast Anticancer Drug Screen. Data for the mec2-1 strain (AID 157); conditions: S. cerevisiae mec2-1 strain, hits give high values
Outline: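 Mutant yeast (mec2-1) grown with compound; growth inhibition relative to vehicle control reported.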

[3] = NCI Yeast Anticancer Drug Screen. Data for the sgs1 mgt1 strain (AID 161);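 further: 0% = growth of cultures given vehicle only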; conditions: S. cerevisiae sgs1 mgt1 strain, hits give high values
Outline: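 Percent growth inhibition was derived by comparing compound-exposed mutant yeast with vehicle-exposed cultures. The strain carries alterations in DNA damage repair.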

[4] = NCI Yeast Anticancer Drug Screen. Data for the cln2 rad14 strain (AID 165);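 further: 0% = growth equal to vehicle treated cultures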; conditions: S. cerevisiae cln2 rad14 strain, hits give high values
Outline: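 Readout is yeast growth inhibition versus vehicle-treated controls, using a strain with cln2 and rad14 alterations exposed to compound.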

[5] = NCI Yeast Anticancer Drug Screen. Data for the bub3 strain (AID 167); conditions: S. cerevisiae bub3 mutant strain, hits give high values
Outline: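 Screening used yeast with an engineered genetic alteration affecting cell cycle control. Compound-exposed cultures were compared with vehicle cultures, and reduced growth was taken as inhibition.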

[6] = NCI Yeast Anticancer Drug Screen. Data for the mlh1 rad18 strain (AID 175); conditions: S. cerevisiae mlh1 rad18 strain growth inhibition, hits give high values
Outline: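 Genetically defined yeast (DNA repair-deficient) exposed to compounds; growth inhibition determined relative to vehicle.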

[7] = at 5.0 µM (retest, dose inferred, filed as 0.5)
[8] = at 50.0 µM (retest, dose inferred, filed as 5.0)

Measured: growth inhibition

N#CC(c1ccccc1)c1cccc2ccccc12 (centres undefined)
inactive: [1]; [7] 5% | [1]; [8] 68% | [2]; [7] 3% | [2]; [8] 35% | [3]; [7] 1% | [4]; [7] -4% | [4]; [8] -4% | [5]; [7] 7% | [5]; [8] 59% | [6]; [7] -25% | [6]; [8] 56%
active: [3]; [8] 74%

CCC1(CC)SC=C(C)NC1=O
inactive: [1]; at 50.0 µM unless noted -4.65% | [2]; at 50.0 µM unless noted -1.65% | [3]; at 50.0 µM unless noted 12.6% | [4]; at 50.0 µM unless noted -24.7% | [5]; at 50.0 µM unless noted -14.7%

N#CC(C#N)N=Nc1cc(Cl)ccc1Cl
active: [1]; [8] 93% | [2]; [8] 87% | [3]; [8] 99% | [4]; [8] 87% | [5]; [8] 96% | [6]; [8] 92%
inactive: [1]; [7] 20% | [2]; [7] 13% | [3]; [7] 16% | [4]; [7] 8% | [5]; [7] 15% | [6]; [7] -2%

CCCCOC(=O)/C=C\C(=O)NC(N)=O
inactive: [1]; [7] 4% | [1]; [8] 9% | [2]; [7] -1% | [2]; [8] 7% | [3]; [7] 5% | [3]; [8] 18% | [4]; [7] -3% | [4]; [8] 1% | [5]; [7] 0% | [5]; [8] 6% | [6]; [7] -21% | [6]; [8] 18%

CCCCCCCCCCNC(=O)CI
inactive: [1]; [7] 20% | [2]; [7] 7% | [3]; [7] 24% | [4]; [7] 10% | [4]; [8] 42% | [5]; [7] 14% | [6]; [7] 8%
active: [1]; [8] 98% | [2]; [8] 99% | [3]; [8] 99% | [5]; [8] 100% | [6]; [8] 98%

COc1cc(C)c(O)c(C(=O)O)c1
inactive: [1]; at 50.0 µM unless noted -3.7% | [2]; at 50.0 µM unless noted -7.65% | [3]; at 50.0 µM unless noted 2.25% | [4]; at 50.0 µM unless noted 0.05% | [5]; at 50.0 µM unless noted -1.45% | [6]; at 50.0 µM unless noted -4.25%

COc1ccc(C=NCC(OC)OC)cc1OCc1ccccc1
inactive: [1]; at 50.0 µM unless noted -14.9% | [2]; at 50.0 µM unless noted 7.15% | [3]; at 50.0 µM unless noted 14% | [4]; at 50.0 µM unless noted -16.4% | [5]; at 50.0 µM unless noted -3.05%

Cc1cc(C)c(F)c(C)c1F
inactive: [1]; at 50.0 µM unless noted -7.95% | [2]; at 50.0 µM unless noted -4.6% | [3]; at 50.0 µM unless noted -5.45% | [4]; at 50.0 µM unless noted -15.8% | [5]; at 50.0 µM unless noted 5.9%

COc1cc(-c2cc(=O)c3c(O)c(OC)c(OC)c(OC)c3o2)cc(OC)c1OC
inactive: [1]; at 50.0 µM unless noted -9.45% | [2]; at 50.0 µM unless noted -2.7% | [3]; at 50.0 µM unless noted -10.8% | [4]; at 50.0 µM unless noted -10% | [5]; at 50.0 µM unless noted -20.8%

Oc1cc(Cl)cc2cccnc12
active: [1]; at 50.0 µM unless noted 87.8% | [2]; at 50.0 µM unless noted 91.5% | [3]; at 50.0 µM unless noted 88.8% | [4]; at 50.0 µM unless noted 91.6% | [5]; at 50.0 µM unless noted 90%

Cc1ccc(C)n1-c1ccccc1
inactive: [1]; at 50.0 µM unless noted -12.6% | [2]; at 50.0 µM unless noted -37.5% | [3]; at 50.0 µM unless noted -7.75% | [4]; at 50.0 µM unless noted 9% | [5]; at 50.0 µM unless noted -8.2%

NNC(=O)Cc1cccnc1
inactive: [1]; at 50.0 µM unless noted -3.6% | [2]; at 50.0 µM unless noted -0.75% | [3]; at 50.0 µM unless noted -26.1% | [4]; at 50.0 µM unless noted -8% | [5]; at 50.0 µM unless noted -33%

Clc1ncc(Cl)c(Cl)n1
inactive: [1]; at 50.0 µM unless noted 68.7% | [2]; at 50.0 µM unless noted 18.6% | [3]; at 50.0 µM unless noted -46.8% | [4]; at 50.0 µM unless noted -22.5% | [5]; at 50.0 µM unless noted -50.8%

Cc1ccc(/C=C/C(=O)C(C)CN(C)C)cc1C (centres undefined)
inactive: [1]; at 50.0 µM unless noted -1% | [2]; at 50.0 µM unless noted -15.4% | [3]; at 50.0 µM unless noted 26.1% | [4]; at 50.0 µM unless noted 0.95% | [5]; at 50.0 µM unless noted 0.3%

O=C(Nc1ccc([N+](=O)[O-])cc1C(=O)O)c1ccc([N+](=O)[O-])cc1
inactive: [1]; at 50.0 µM unless noted 37.8% | [2]; at 50.0 µM unless noted -3.6% | [3]; at 50.0 µM unless noted 0.1% | [4]; at 50.0 µM unless noted 18.5% | [5]; at 50.0 µM unless noted -22.3%

C[C@H]1CC(=O)[C@@]2(O)C#C/C=C\C#C[C@@H]3Nc4c(cc(O)c5c4C(=O)c4ccccc4C5=O)[C@]24O[C@]314
active: [1]; at 50.0 µM unless noted 78% | [2]; at 50.0 µM unless noted 82% | [3]; at 50.0 µM unless noted 85.2% | [4]; at 50.0 µM unless noted 86.9% | [5]; at 50.0 µM unless noted 85.8%

C/C(=N\NC(=S)N1CCC(N2CCCCC2)CC1)c1ccccn1
active: [1]; at 50.0 µM unless noted 83.8% | [2]; at 50.0 µM unless noted 88.1% | [3]; at 50.0 µM unless noted 88% | [4]; at 50.0 µM unless noted 84.8% | [5]; at 50.0 µM unless noted 86%

CC(C)CCCC(C)C1CCC2C3CC=C4CC(OC(=O)Nc5ccc(S(=O)(=O)NC6CCCCC6)cc5)CCC4(C)C3CCC12C (centres undefined)
inactive: [1]; at 50.0 µM unless noted -1.85% | [2]; at 50.0 µM unless noted -4.35% | [3]; at 50.0 µM unless noted 12.7% | [4]; at 50.0 µM unless noted -38.1% | [5]; at 50.0 µM unless noted -12.4%

Cc1ccc(C)c(NC(=O)c2cccc(C(=O)Nc3cc(C)ccc3C)c2)c1
inactive: [1]; at 50.0 µM unless noted -13.1% | [2]; at 50.0 µM unless noted 0.45% | [3]; at 50.0 µM unless noted -4.3% | [4]; at 50.0 µM unless noted 8.05% | [5]; at 50.0 µM unless noted 7.95%

CC(=O)O[C@H]1C(=O)[C@@]2(C)C(C(OC(=O)c3ccccc3)[C@]3(O)CC(OC(=O)[C@H](OC(=O)CCC(=O)O)C(NC(=O)c4ccccc4)c4ccccc4)C(C)=C1C3(C)C)C1(OC(C)=O)COC1C[C@@H]2OC(=O)CCC(=O)O (some centres undefined)
inactive: [1]; at 50.0 µM unless noted 29.6% | [2]; at 50.0 µM unless noted -5.45% | [3]; at 50.0 µM unless noted -25.4% | [4]; at 50.0 µM unless noted -7.4% | [5]; at 50.0 µM unless noted -8.05%

NCC(=O)c1ccc2cc(Br)c3ccccc3c2c1
inactive: [1]; at 50.0 µM unless noted 5.7% | [2]; at 50.0 µM unless noted 0.45% | [3]; at 50.0 µM unless noted -1.2% | [4]; at 50.0 µM unless noted 17.9% | [5]; at 50.0 µM unless noted 12.4%
